High-throughput results deposited in PubChem by National Center for Advancing Translational Sciences (NCATS).
An excerpt weighted towards active compounds, which were near 2% of everything screened.
TDP43 rescue – inhibitors of TDP-43 toxicity in yeast; TDP-43 expressing yeast growth rescue, BacTiter-Glo, 24 h; Potency, µM (top dose mostly 46.1 µM), for the others: at the top dose growth rescue (activation), hits mostly activators; 1.8% of 410,000 active; AID 652104; note: % of control where 0% means no effect; nearly all actives have a fitted effect of over 50% in size
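Yeast cells expressing TDP-43 under galactose induction are exposed to compounds for 24 hr at 30 deg C. BacTiter-Glo luminescence measures growth, so protective compounds score as activators.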
aSyn yeast inh – alpha-synuclein toxicity inhibition in yeast. Yeast expressing alpha-synuclein, growth rescue, BacTiter-Glo, 24 h. Potency, µM (top dose mostly 46.1 µM), inactives show at the top dose growth rescue (activation), usual class: activators. 0.14% of 370,000 active; note: % of control where 0% means no effect; nearly all actives have a fitted effect of over 65% in size
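Galactose-induced alpha-syn yeast (OD600=0.02, raffinose-pregrown) + pinned cpd, 24 hr, 30 deg C; growth by BacTiter-Glo luminescence. Growth restoration scores as activation.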
Glioma ERSR ind – inducers of ER stress response in human glioma cells | 0.02% of 420,000 active | Potency, µM, inactives show at the top dose activation, actives largely listed as activators | AID 602332 | U87-MG GRP78 promoter luciferase reporter, 16 h; note: series mostly up to about 76 µM; % of control where 0% means no effect; nearly all actives have a fitted effect of over 35% in size
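Stably transfected U87-MG glioma cells carrying a GRP78-based luciferase sensor; 16 h compound incubation. Luminescence end-point read 10 min after Bright-Glo addition at room temperature.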
MBNL1 CUG block – blocks human MBNL1 binding to CUG repeat RNA; Potency, µM (highest dose often 57.5 µM), without a hit: top-dose activity change, negative = inhibition, actives largely listed as inhibitors; Q9NR56; TR-FRET MBNL1-His/biotin-(CUG)12 binding, 665/545 ratio; 0.036% of 280,000 active; active = well fitted inhibition curve with a large enough effect in the signal ratio, with a control signal flat, not every such curve was filed as active; inconclusive = small, poorly fitted or top-dose-only effect, or effect the other way, or a change in a side signal; inactive = no such curve, though single readings can be large or run the other way; the % refers to the signal ratio; note: % is set by controls: 0 for no effect and ±100 for the full control effect
Target sequence (Q9NR56 whole entry, looked up): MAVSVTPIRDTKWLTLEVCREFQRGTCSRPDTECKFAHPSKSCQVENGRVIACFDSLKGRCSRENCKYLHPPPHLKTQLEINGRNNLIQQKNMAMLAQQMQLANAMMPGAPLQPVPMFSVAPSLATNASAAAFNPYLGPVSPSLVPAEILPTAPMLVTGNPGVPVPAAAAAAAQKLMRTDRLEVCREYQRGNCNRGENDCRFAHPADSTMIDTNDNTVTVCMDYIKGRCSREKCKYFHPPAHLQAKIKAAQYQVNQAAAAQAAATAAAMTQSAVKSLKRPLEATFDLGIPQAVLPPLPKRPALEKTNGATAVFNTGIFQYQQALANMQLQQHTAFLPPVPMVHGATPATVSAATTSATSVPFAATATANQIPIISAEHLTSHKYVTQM
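Compounds (final 92 nM to 58 uM) are added to His-tagged MBNL1 and biotin-(CUG)12, then terbium anti-His antibody and streptavidin-XL665 (5 nM final). After 60 min at room temperature, the 665/545 nm ratio is read.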
FUS yeast rescue – rescues growth of FUS-expressing yeast. Potency, µM (doses to about 76.6 µM), most hits filed as activators. AID 1347120. S. cerevisiae FUS-expressing, growth rescue, OD600, 24 h. 0.24% of 390,000 active;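 note: plate controls were DMSO vehicle for no effect and reference control for full effect; nearly all actives have a fitted effect of over 55% in size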
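S. cerevisiae expressing FUS from galactose induction served as the toxicity model. Growth after 24hr at 30C, read as absorbance at 600 nm, indicates suppression of toxicity; compounds dosed at several concentrations.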
Abeta rescue – restores growth of yeast expressing A-beta42 peptide; yeast expressing A-beta42, growth rescue, OD600, 48 h; response scale: 0% DMSO, 100% iron-clioquinol control; Potency, µM (doses to about 46.1 µM), usual class: activators; 0.063% of 410,000 active; note: nearly all actives have a fitted effect of over 55% in size
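Yeast A-beta toxicity model in growth medium with pinned compounds, 48 h at 30 C; growth read as absorbance at 600 nm. Normalized to FeCl3/clioquinol equimolar mix (positive) and DMSO (negative).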
* marks the source's active call; other numbers are inactive results; i = inactive; ? = inconclusive; . = no result shown. Unless noted, calls come from the whole dose curve; as a rule, active = well fitted curve in the direction sought with a large enough effect; inconclusive = small, poorly fitted or top-dose-only effect, or another doubt; inactive = no such curve, though single readings can be large; an effect the other way counts as inactive or inconclusive. Potency is the fitted concentration of half-maximal effect.

SMILES | TDP43 rescue | aSyn yeast inh | Glioma ERSR ind | MBNL1 CUG block | FUS yeast rescue | Abeta rescue
C=C[C@]1(C)C[C@@H](OC(=O)CO)[C@]2(C)C(C)CC[C@]3(CCC(=O)[C@H]32)[C@@H](C)[C@@H]1O (some centres not stated) | . | . | -1.6% | . | . | .
CCOC(=O)N1C(=O)[C@@](c2ccc(Cl)cc2)(C(C)C)N1C(=O)OCC | 20µM* | -27.1% | -9.4% | 2.9% | i | i
O=C(N[C@@H]1c2ccccc2C2(CCN(C(=O)c3ccc4c(c3)OCCO4)CC2)[C@H]1O)c1cccnc1 | . | . | -4.4% | . | . | .
CCN(CC)c1ccc(/C=N/NC(=O)Nc2ccccc2)cc1 | 24.6% | 13.6% | ? | 19.9% | i | i
N/C(=N\OC(=O)c1ccccc1Cl)c1ccccc1 | ? | -21.1% | -1.7% | -9.4% | i | i
CC(C)(C)NC(=S)N1CCC(C(=O)c2ccc(F)cc2)CC1 | 19.7% | 4.9% | 1.0% | -7.7% | i | i
COc1ccc(NC(=O)CN(C)C(=O)c2cc3c(s2)CCC3)cc1 | 8.2% | 1.3% | -4.3% | . | i | i
COC(=O)c1cc(-c2cccc(OC(F)(F)F)c2)c(=O)n2c1CCC2 | . | . | . | . | i | .
CCOC(=O)c1cnc(-n2nc(C)cc2C)[nH]c1=O | ? | 22.4µM* | 5.2% | 6.4% | i | ?
CNc1nc2sc3c(c2c(=O)n1C)CC(C)(C)SC3 | 12.6µM* | 3.7% | 2.4% | -7.2% | i | i
CCn1cc(Br)c(C(=O)Nc2ccc(Cl)cc2Cl)n1 | 4.47µM* | 1.6% | 6.4% | -2.6% | i | i
CC#CCCCC(=O)Nc1cc(OC)nc(OC)n1 | 14.1µM* | 4.1% | 1.4% | -1.0% | i | i
COc1cc(=O)n2c(c1C(=O)NCc1ccc3c(c1)OCO3)CCN(C(=O)c1ccc(C)cc1)CC2 | . | . | -4.9% | . | . | .
CC(=O)c1ccc(-c2[nH]c3ccccc3c2CCN2C(=O)c3ccccc3C2=O)cc1 | 19.4% | 0.0% | -2.3% | . | i | i
OCCCc1cn(-c2ccccc2)c2ccccc12 | 12.6µM* | 24.0% | 7.3% | 8.2% | i | i
CN1C(=O)/C(=C/c2cccc(Cl)c2)Sc2ccc(C(=O)N3CCOCC3)cc21 | 20µM* | 16.4% | -2.1% | ? | i | i
O=C(Nc1nc(-c2ccccn2)cs1)c1ccc(Cl)s1 | ? | -14.6% | 1.8% | 3.6% | i | i
O=C(CCl)Nc1cn(-c2ccccc2)nc1-c1ccc(F)cc1 | 8.91µM* | 4.2% | -12.0% | -6.9% | i | i
Cc1ccccc1N=Cc1ccc[nH]1 | ? | 0.3% | 1.5% | . | i | i
CC1CCCCC1N(C(=O)c1cc(C2CC2)on1)C1CCCCC1 (configuration not stated) | . | . | . | . | i | .
COC/C=C/C1=CC(=O)C[C@H](c2ccc3c(c2)OCO3)C1 | 14.1µM* | 1.7% | -4.9% | . | i | i
O=C(c1cc(COc2ccc(F)cc2Cl)on1)N1CCN(C2CCCCC2)C(=O)C1 | 20µM* | 20.4% | 0.7% | -1.5% | . | i
Cc1ccc(-c2cc(C(F)F)nc(S(C)(=O)=O)n2)cc1 | 11.2µM* | -11.2% | -14.1% | . | i | i
O=[N+]([O-])c1ccc(/C=N/N=C/c2ccc([N+](=O)[O-])o2)o1 | ? | 8.8% | -14.5% | ? | i | i
Cc1ccc(NC(=O)COC(=O)c2cc(Cl)ccc2[N+](=O)[O-])cc1 | 17.8µM* | 3.1% | 5.5% | ? | . | i
SMILES | TDP43 rescue | aSyn yeast inh | Glioma ERSR ind | MBNL1 CUG block | FUS yeast rescue | Abeta rescue
Cc1ccc(Cl)cc1NC(=O)COC(=O)CC1CCCCC1 | 12.6µM* | 4.3% | 1.2% | . | i | ?
CCS(=O)(=O)N1CCN(c2ccc([N+](=O)[O-])c(NC(C)c3ccccc3)c2)CC1 (configuration not stated) | -15.4% | -1.7% | -0.9% | -1.5% | i | i
O=C(c1cnn(-c2ccc(F)cc2)c1-n1cccc1)N1CCN(c2cccc(Cl)c2)CC1 | 12.6µM* | 2.3% | -2.8% | . | i | i
N/C(=N\OC(=O)c1cccc2ccccc12)c1cccnc1 | 20µM* | -5.4% | ? | ? | i | i
COc1ccc(CN(C)C(C#Cc2ccccc2)Cc2ccccc2)c(OC)c1 (configuration not stated) | . | . | . | . | i | .
O=C1C=C(c2cccc(Br)c2)C[C@@H](c2ccc3c(c2)OCO3)C1 | 11.2µM* | 13.4% | -0.1% | . | i | i
CCc1c(C)c2ccccc2[nH]c1=O | . | . | 3.0% | . | . | .
CC1CCN(c2ccccc2NC(=S)NC(=O)c2cccs2)CC1 | 11.5% | 0.9% | -4.4% | 15.0% | i | i
Cc1cc(NS(=O)(=O)c2ccc(C(C)C)cc2)no1 | 14.1µM* | 8.1% | -4.1% | 9.2% | i | ?
CCO[C@H]1OC(C(N)=O)=C[C@@H](c2ccc(Br)cc2)[C@@H]1CCCO | 23.4% | 2.5% | 1.2% | -7.4% | i | i
Cc1cnc(CNC(=O)c2c3n(c(C)cc2=O)-c2ccccc2SC(c2ccsc2)C3)cn1 (configuration not stated) | . | . | -2.2% | . | . | .
CC(NC(=O)C1CCOCC1)c1nnc2n1CCN(Cc1ccc3cccnc3c1)CC2 (configuration not stated) | . | . | -3.3% | . | . | .
COc1ccc2c(CC(=O)Nc3ncc(C)s3)coc2c1 | . | -8.4% | 5.4% | . | i | i
COC(=O)/C=C1\SC(=Nc2ccc(OC)cc2)NC1=O | 20.5% | 7.9% | -0.3% | 2.1% | i | i
CC(C)(C)c1cc(NC(=O)COc2ccc(Br)cc2)n(-c2ccccc2)n1 | 20µM* | -2.8% | -7.2% | 6.1% | i | i
CCNC(=O)Nc1ccc2c(c1)C(=O)N(C)[C@H]1CC[C@H](CC(=O)N[C@H](C)c3ccccc3)O[C@@H]1CO2 | . | . | . | . | i | .
CC(=O)c1ccc(C(=O)N(Cc2cccnc2)c2nc3c(C)c(C)ccc3s2)cc1 | 22.4µM* | . | -2.6% | . | ? | i
O=C(CSc1nc(=O)n2ccccc2n1)N1CCC(Cc2ccccc2)CC1 | 20µM* | 4.0% | -1.5% | . | i | i
COC(=O)[C@]12C[C@H](CC(=O)NCC34CC5CC(CC(C5)C3)C4)C(=O)N(Cc3cccc4ccccc34)C1=C[C@H](C(C)C)O[C@@H]2C1CC1 | . | . | . | . | i | .
CCc1ccc(N(CC)C(=O)Cc2c(C(=O)O)n(C)c3ccccc23)cc1 | 28.2µM* | -10.8% | -2.4% | 1.4% | i | i
COCCN(C(=O)c1ccco1)c1nnc(-c2ccc(F)cc2)s1 | ? | -7.7% | 1.4% | -7.4% | ? | i
